PubChem BioAssay (NCATS)
Results filed as inconclusive are left out. A number with no mark means an inactive call. Activity calls are given as the source filed them. The call rests on the fitted dose curve; in most records, active means well fitted inhibition curve with a large enough effect; inconclusive means small, poorly fitted or top-dose-only effect; inactive means flat fitted curve, though single readings scatter.

The compounds below were run on MCC-13 (assay: qHTS assay to identify novel small-molecules to repurpose for Merkel cell carcinoma treatment (AID 1296009; further: nearly all actives have a fitted effect of over 60% in size)). Conditions: MCC and control cell lines, CellTiter-Glo viability, 72 h; series mostly up to 46 µM; activity change, negative = cytotoxicity: at the top concentration.
Outline: (§1)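 qHTS format: cells treated with library compounds in DMSO across 8 (NPC) or 11 (MIPE) concentrations. Readout after 72 hr at 37 degree celsius was CellTiter-Glo luminescence.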
On the % scale 0 is the no-effect control and ±100 the full control effect; potency means the concentration at half of the fitted maximal effect.

Structure (SMILES) | activity change, negative = cytotoxicity | Potency
CCN1CCc2nc(N)oc2CC1 | 18.5% | 
CCn1cc(C(=O)O)c(=O)c2cc3c(cc21)OCO3 | -2.05% [at 16.1 µM] | 
CCc1c(C)[nH]c2c1C(=O)C(CN1CCOCC1)CC2 (centres undefined) | 3.31% | 
COC(=O)[C@@H](N)Cc1ccc(O)c(O)c1 | -6.8% | 
CCOC(=O)c1cnc2c(cnn2CC)c1NN=C(C)C | -2.79% | 
Cc1scc2c1N(C(=O)CN1CCN(C)CC1)c1ccccc1NC2=O | 13.4% | 
CC(C)(C)NCC(O)c1cc(O)cc(O)c1 (centres undefined) | -3.56% | 
CC1=C(C)C(=O)C(CCCCC#CCCCC#CCO)=C(C)C1=O | -13.7% | 
C[N+](C)(C)CCOC(N)=O | -0.5% | 
NC(=O)c1cn(Cc2c(F)cccc2F)nn1 | 18.6% | 
CC(=O)OC(C)C[N+](C)(C)C (centres undefined) | -8.54% | 
NC(Cc1ccc(Cl)cc1)C(=O)O (centres undefined) | 20.3% [at 0.597 µM] | 
FC(F)(F)c1ccccc1-n1ccnc1 | 11.3% | 
CCCCNc1ccc(C(=O)OCCN(C)C)cc1 | 6.02% | 
O=C(O)CCCCCCCC(=O)O | -0.774% | 
CCN(CC)CCNC(=O)c1cc(S(C)(=O)=O)ccc1OC | 2.49% | 
O=C(O)CN(CCOCCOCCN(CC(=O)O)CC(=O)O)CC(=O)O | -0.433% [at 0.597 µM] | 

Structure (SMILES) | activity change, negative = cytotoxicity | Potency
CC(=O)[C@]1(O)Cc2c(O)c3c(c(O)c2[C@@H](O[C@H]2C[C@H](N)[C@H](O)[C@H](C)O2)C1)C(=O)c1ccccc1C3=O |  | 3.76 µM (active)
CCN1CCC[C@H]1CNC(=O)c1c(O)c(Cl)cc(Cl)c1OC | 19.6% | 
CCCN(CCC)C(=O)C(CCC(=O)O)NC(=O)c1ccccc1 (centres undefined) | 4.81% | 
CN1C[C@H](C(=O)N[C@]2(C)O[C@@]3(O)[C@@H]4CCCN4C(=O)[C@H](Cc4ccccc4)N3C2=O)C[C@@H]2c3cccc4[nH]cc(c34)C[C@H]21 | -3.35% | 
NC(N)=NC(=O)Cc1c(Cl)cccc1Cl | -2.9% | 
O=C(O)CN(CCN(CC(=O)O)CC(=O)O)CCN(CC(=O)O)CC(=O)O | 17.5% [at 16.1 µM] | 
CN=C(NC#N)NCCSCc1nc[nH]c1C | 13.5% | 
NC/C=C/C(=O)O | 0.618% | 
Cc1ccc(/C(=C\CN2CCCC2)c2ccccn2)cc1 | 3.44% | 
CCCN(CCC)CCc1cccc2c1CC(=O)N2 | 4.32% | 
NC(=O)c1ncn([C@@H]2O[C@H](CO)[C@@H](O)[C@H]2O)c1O | 8.09% | 
CC(C)[N+](C)(CCOC(=O)C1c2ccccc2Oc2ccccc21)C(C)C | -5.84% | 
O=C(O)CP(=O)(O)O | 5.63% | 
CCN(CC)CC(=O)Nc1c(C)cccc1C | -7.21% | 
NCCCNCCSP(=O)(O)O | 18.6% [at 9.22 µM] | 
Brc1c(NC2=NCCN2)ccc2nccnc12 | -10.4% | 
c1ccc2c(c1)CCCC2C1=NCCN1 (centres undefined) | 5.1% | 

The compounds below were run on MCC-26 in the same assay as above. Conditions: MCC and control cell lines, CellTiter-Glo viability, 72 h; series mostly up to 46 µM; activity change, negative = cytotoxicity: at the top concentration.
Outline: as §1

Structure (SMILES) | activity change, negative = cytotoxicity | Potency
CCN1CCc2nc(N)oc2CC1 | 4.91% | 
CCn1cc(C(=O)O)c(=O)c2cc3c(cc21)OCO3 | -6% [at 16.1 µM] | 
CCc1c(C)[nH]c2c1C(=O)C(CN1CCOCC1)CC2 (centres undefined) | 2.5% | 
COC(=O)[C@@H](N)Cc1ccc(O)c(O)c1 | -4.43% | 
CCOC(=O)c1cnc2c(cnn2CC)c1NN=C(C)C | 9.84% | 
Cc1scc2c1N(C(=O)CN1CCN(C)CC1)c1ccccc1NC2=O | -2% | 
CC(C)(C)NCC(O)c1cc(O)cc(O)c1 (centres undefined) | -10.1% | 
CC1=C(C)C(=O)C(CCCCC#CCCCC#CCO)=C(C)C1=O | -2.66% | 
C[N+](C)(C)CCOC(N)=O | 7.68% | 
NC(=O)c1cn(Cc2c(F)cccc2F)nn1 | 12.1% | 
CC(=O)OC(C)C[N+](C)(C)C (centres undefined) | -9.52% | 
NC(Cc1ccc(Cl)cc1)C(=O)O (centres undefined) | 17.1% [at 0.597 µM] | 
FC(F)(F)c1ccccc1-n1ccnc1 | 15.9% | 
CCCCNc1ccc(C(=O)OCCN(C)C)cc1 | 12% | 
O=C(O)CCCCCCCC(=O)O | 5.98% | 
CCN(CC)CCNC(=O)c1cc(S(C)(=O)=O)ccc1OC | 14.7% | 
O=C(O)CN(CCOCCOCCN(CC(=O)O)CC(=O)O)CC(=O)O | 19.1% [at 0.597 µM] | 
CC(=O)[C@]1(O)Cc2c(O)c3c(c(O)c2[C@@H](O[C@H]2C[C@H](N)[C@H](O)[C@H](C)O2)C1)C(=O)c1ccccc1C3=O |  | 1.33 µM (active)

Structure (SMILES) | activity change, negative = cytotoxicity | Potency
CCN1CCC[C@H]1CNC(=O)c1c(O)c(Cl)cc(Cl)c1OC | 9.73% | 
CCCN(CCC)C(=O)C(CCC(=O)O)NC(=O)c1ccccc1 (centres undefined) | -0.128% | 
CN1C[C@H](C(=O)N[C@]2(C)O[C@@]3(O)[C@@H]4CCCN4C(=O)[C@H](Cc4ccccc4)N3C2=O)C[C@@H]2c3cccc4[nH]cc(c34)C[C@H]21 | -1.14% | 
C[n+]1cc2c3c(ccc2c2ccc4cc5c(cc4c21)OCO5)OCO3 |  | 3.66 µM (active)
NC(N)=NC(=O)Cc1c(Cl)cccc1Cl | -14.3% | 
O=C(O)CN(CCN(CC(=O)O)CC(=O)O)CCN(CC(=O)O)CC(=O)O | 8.71% [at 16.1 µM] | 
CN=C(NC#N)NCCSCc1nc[nH]c1C | 6.4% | 
NC/C=C/C(=O)O | 6.9% | 
Cc1ccc(/C(=C\CN2CCCC2)c2ccccn2)cc1 | -2.63% | 
CCCN(CCC)CCc1cccc2c1CC(=O)N2 | -5.47% | 
NC(=O)c1ncn([C@@H]2O[C@H](CO)[C@@H](O)[C@H]2O)c1O | 0.904% | 
CC(C)[N+](C)(CCOC(=O)C1c2ccccc2Oc2ccccc21)C(C)C | -0.579% | 
O=C(O)CP(=O)(O)O | 3.15% | 
CCN(CC)CC(=O)Nc1c(C)cccc1C | -12.1% | 
NCCCNCCSP(=O)(O)O | 11.5% [at 9.22 µM] | 
Brc1c(NC2=NCCN2)ccc2nccnc12 | -14.7% | 
c1ccc2c(c1)CCCC2C1=NCCN1 (centres undefined) | 9.04% | 
